The source of these data is PubChem BioAssay AID493248 (Broad Institute, 2011).

Among all 2,300 compounds or so, about 1,400 (61%) were called active. About 7% were inconclusive and are not listed. The rule behind the calls is not given here. The set was probably picked from earlier hits. The list is a sample of the results. Potency and affinity values are given separately.

The target in this assay is FAD-linked sulfhydryl oxidase ALR (Homo sapiens) (UniProt P55789). Description: ALR-catalysed DTT oxidation blockers – biochemical, H2O2 detection, luminescence, cherry-pick, dose response (AID 493248). The conditions noted are these: purified ALR, H2O2 HRP-luminol luminescence; at 10 µM (top of the series).
Chain of FAD-linked sulfhydryl oxidase ALR (Homo sapiens) (P55789 whole entry, looked up): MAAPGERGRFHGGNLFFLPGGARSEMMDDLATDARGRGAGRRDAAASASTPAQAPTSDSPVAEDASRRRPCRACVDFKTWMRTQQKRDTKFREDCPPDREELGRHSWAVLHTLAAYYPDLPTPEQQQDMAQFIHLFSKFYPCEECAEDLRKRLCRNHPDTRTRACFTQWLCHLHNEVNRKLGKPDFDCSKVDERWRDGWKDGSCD
As for `COc1ccc2c(c1)N(C)/C(=C/c1cccc[n+]1C)S2`, the activity change, negative = inhibition is -53.1%.
The figure for `CCC(=O)Nc1cccc(-c2cnc3ccccc3n2)c1` is 3.89%.
The figure for `CN1CCN(c2ccc(NC(=O)c3ccc(Cl)cc3)cn2)CC1` is -19.7%; for `COc1cc(OC)cc(C(=O)N2CCC(N3CCN(c4ccccc4)CC3)CC2)c1` it is -61.4%.
The figure for `CC(=O)NN1C(=O)/C(=C\c2ccc(O)cc2)SC1=S` is -79.9%; for `O=C(C1CC1)N1CCN=C1SCc1ccc(Cl)cc1` it is -64.3%; for `O=C1c2ccccc2CSc2c(O)cccc21` it is -28.4%.
As for `CC(=O)Nc1ccc(S(=O)(=O)NNc2ccc([N+](=O)[O-])cc2)cc1`, the activity change, negative = inhibition is -103%.
As to `O=C(C1CC1)N1CCN=C1SCc1ccc(F)cc1`, the activity change, negative = inhibition was -51.5%.
Regarding `CN(C)/C=N/c1sc2c(c1C#N)CCC2`, the activity change, negative = inhibition was determined as 25.9%.
In the case of `COC(=O)c1ccc(NC(=O)c2ccc(C)cc2)o1`, the activity change, negative = inhibition was -4.94%.
Under `CN(C)c1ccc(/C=N/NC(=O)c2cccc(N3CCCC3=O)c2)cc1` stands -16.6%; under `CC(=O)Nc1cccc(N2CCCC2=O)c1`, -18.2%; under `CCc1c(C)sc(NC(=O)c2cc(C)no2)c1C#N`, -63.3%.
Under `COC(=O)c1ccc2[nH]c3c(c2c1)CC(C)CC3` (configuration not stated) stands -6.7%; under `Cc1nc2ccc(S(=O)(=O)N(C)CC(=O)NCc3ccc(N(C)C)cc3)cc2s1`, -41.2%.
As to `CCN1C(=O)c2ccc(C(=O)Nc3ccc(O)cc3C)cc2C1=O`, the activity change, negative = inhibition is -50.1%.
Take `CCn1c(-c2ccc(N)cc2)nc2ccccc21`: the activity change, negative = inhibition is -17.3%.
Under `CCN(Cc1nc2ccccc2n1C)c1ccccc1` stands -11.5%; under `CCn1c(CN(C)c2ccccc2)nc2ccccc21`, -7.07%.
Under `CN(Cc1nc2ccccc2n1C)c1ccccc1` stands -32.4%.
The figure for `O=C(Nc1ccc(O)cc1)c1cc2n(n1)C(C(F)(F)F)CC(c1ccco1)N2` (configuration not stated) is -82.6%; for `c1ccc2c(-c3csc(-c4ccncc4)n3)c[nH]c2c1` it is -10.2%; for `COc1cc(C=NNC(=O)c2ccc(NS(=O)(=O)c3cccs3)cc2)cc(Br)c1O` it is 165%.
On to `CCCCCCC(=O)N/N=C/c1ccco1`, for which the activity change, negative = inhibition is -28.6%.
With `COc1nc(-c2ccccc2Cl)ccc1C#N`, the activity change, negative = inhibition was -32.6%.
The figure for `Cc1ccc2cn[nH]c2c1N` is -36.2%.
Under `O=S(=O)(Nc1ccccc1O)c1ccc(Cl)nc1` stands -36.8%.
The figure for `COc1ccc(N2C(=O)CC(NNc3ncc(Cl)cc3Cl)C2=O)cc1` (configuration not stated) is -50.3%.
In the case of `CC1=NN(C(=O)c2ccc(Br)cc2)C(O)(c2ccccc2)C1` (configuration not stated), the activity change, negative = inhibition was determined as 286%.
Under `O=C(NCc1ccc2c(c1)OCO2)C1CC(=O)N(c2ccc(O)cc2)C1` (configuration not stated) stands -108%.
Under `Cc1noc(C)c1S(=O)(=O)N(CC(=O)NCc1ccc2c(c1)OCO2)c1ccc(C(C)C)cc1` stands 1.03%; under `O=c1[nH]n(-c2ccc(Cl)cc2)c2ncccc12`, 291%; under `O=C(CCCC(=O)c1ccccc1)Nc1ccc(O)cc1`, 182%.
Under `S=c1[nH]nc(Cc2noc3ccccc23)n1-c1ccc(Cl)cc1` stands -49.3%; under `COc1ccc(OC)c(/C(C)=N/Nc2ccc(C(=O)O)cc2)c1`, -31.7%; under `COc1ccc(CNc2nc3ccccc3n2CCN2CCCCC2)cc1`, 35.3%.
With `Brc1c(CSc2nnc(-c3ccco3)o2)nc2ccccn12`, the activity change, negative = inhibition was -95.5%.
Under `O=C(O)c1ccc(N(c2ccccc2)c2ccccc2)cc1` stands -77.1%; under `CCN(c1ccc(C)c(C)c1)S(=O)(=O)c1ccc2c(c1)CCN2C(=O)CCC(=O)O`, -9.61%.
Under `Cc1cc(-c2n[nH]c(=S)o2)c(C)n1-c1ccccc1` stands 19.3%.
Under `CCc1c(C)[nH]n(-c2ccc(Oc3ccccc3)c(S(=O)(=O)O)c2)c1=O` stands -7.16%; under `COc1ccc(-c2csc(N(CCCN(C)C)C(=O)c3ccc(F)cc3)n2)cc1`, -32.9%.
In the case of `CS(=O)(=O)N1CCN=C1SCc1cccc(F)c1`, the activity change, negative = inhibition was -0.153%.
Take `CCCS(=O)(=O)N1CCN=C1SCc1ccc(F)cc1`: the activity change, negative = inhibition was -0.819%.
With `S=c1[nH]nc(-c2c[nH]c3ccccc23)o1`, the activity change, negative = inhibition is -89%.
Under `CCn1c(-c2cc(OC)c(OC)c(OC)c2)n[nH]c1=S` stands -1.45%; under `CCCCCCCCN1[C@@H](CC(=O)O)c2ccc(C(F)(F)F)cc2S1(=O)=O`, -22.2%; under `COc1cccc2c3c(c(=O)[nH]c12)CCC(C)(C)O3`, -20.3%.
Under `CCn1c(SCc2nc3sc(C(=O)O)c(C)c3c(=O)[nH]2)nc2ccccc21` stands -10.8%; under `Cc1ccsc1C=Nc1ccc(O)cc1`, -98%; under `Nc1ccc(Oc2cc(N)cc(Oc3ccccc3)c2)cc1`, 29.7%.
Under `Cc1cccc(Oc2ccc(N)cc2)c1` stands -1.09%; under `CNc1nn(-c2cccc(Cl)c2)nc1N`, -9.08%.
As to `c1ccc(-c2cnc(CN3CCN(c4ccccc4)CC3)o2)cc1`, the activity change, negative = inhibition was -44.8%.
The figure for `COc1cccc(/C=N/n2c(-c3n[nH]c4c3CCC4)n[nH]c2=S)c1O` is -33.1%; for `CCCC(C)NC(=O)Cc1ccc(Br)cc1` (configuration not stated) it is 60.9%; for `CCCN1CCC(=O)N([C@H](CSc2ccc(OC)cc2)c2ccccc2)CC1` it is 1.83%.
The figure for `O=S1(=O)N=C(Nc2ccc(O)cc2)c2ccccc21` is 176%; for `Cc1ccc(-c2c(C(=O)O)c(C(=O)O)c3n2CSC3)cc1` it is -43.7%; for `S=c1[nH]nc(-c2ccco2)n1/N=C/c1ccccc1` it is 0.752%.
Under `Cc1n[nH]c(=S)n1/N=C/c1ccccc1` stands -93.3%.
